Laboratory results reported in PubChem BioAssay (NCATS).
A number with no mark means an inactive call. Results filed as inconclusive are left out. Active and inactive are the calls of the source. Unless noted, calls come from the whole dose curve; as a rule, active = well fitted curve in either direction with a large enough effect (not every such curve was filed as active); inconclusive = small, poorly fitted or top-dose-only effect, or another doubt; inactive = flat fitted curve, though single readings scatter.

Tests used:
[1] = AP1 Signaling Pathway (AID 357); conditions: ME-180 AP-1-bla reporter, EGF-induced, beta-lactamase ratio, 5 h; at 17.2 µM (top of the series) unless noted;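 note: ME-180 reporter cells stimulated with EGF at its EC50 level; % is set by controls: 0 for no effect and ±100 for the full control effect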
Procedure, shortened: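 In this screen, ME-180 cells in Opti-MEM with 0.5% dialyzed FBS received EC50 EGF and compound titrations for 5 h. AP-1 reporter beta-lactamase was detected via CCF4 ratio, giving AC50 for positive and negative modulators.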

[2] = NFAT Signaling Pathway (AID 444); conditions: Jurkat NFAT-bla M1, carbachol, beta-lactamase ratio, 5 h; at 17.2 µM (top of the series) unless noted;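 note: carbachol stimulus at about its EC50 of 1 µM final; % is set by controls: 0 for no effect and ±100 for the full control effect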
Procedure, shortened: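 Jurkat cells with NFAT-driven β-lactamase reporter and co-expressed M1 receptor, stimulated with carbachol (final 1 uM, ~EC50), compound titration, 5 h at 37 °C. CCF4 loaded 1 h at RT; 460/530 nm ratio gave %activity and AC50.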

[3] = target: Glucocorticoid receptor (Homo sapiens) (UniProt P04150); experiment: GR-GFP Redistribution (AID 450;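 active = compounds whose dose series gives a full or clear partial fitted curve of increased nuclear translocation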; note: potency is the fitted concentration of half-maximal effect)
[4] = target: Mitogen-activated protein kinase 10 (Mus musculus) (UniProt Q61831); experiment: JNK3 AlphaScreen Assay (AID 530);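 note: kinase came from lysate of stimulated human HepG2 cells; signal reports phosphorylation of biotinylated GST-cJun 1-79 at Ser73 with 10 µM ATP; % is set by controls: 0 for no effect and ±100 for the full control effect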
Procedure, shortened: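 HepG2 lysate (IL-1b/TNFa pre-activated) + biotin-GST-cJun 1-79 + anti-pSer73 cJun; cpd titration, 15 min RT; ATP 10 uM start; Tris pH 7.6, MgCl2, DTT, vanadate; beads in EDTA buffer; AlphaScreen.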

[5] = qHTS Assay for Identification of Small Molecule Agonists for Thrombopoietin (TPO) Signaling Pathway (AID 917; active = well fitted curve in the direction sought with a large enough effect; an effect the other way counts as inactive or inconclusive; note: % is set by controls: 0 for no effect and ±100 for the full control effect)
Procedure, shortened: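 Ba/F3 (mouse) + hTPO receptor + GpIIb-promoter luciferase; IL-3 withdrawn overnight; compound + 26 pM TPO (EC50), 24 hrs, 37 C, 5% CO2; Steadylite luminescence, 10 min RT.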

[6] = target: Muscarinic acetylcholine receptor M1 (Rattus norvegicus) (UniProt P08482); experiment: qHTS Assay for Antagonists of Acetylcholine Muscarinic M1 Receptor: Measurement of IP-One Response (AID 944; active = well fitted curve in the direction sought with a large enough effect; an effect the other way counts as inactive or inconclusive; note: nearly all actives have a fitted effect of over 75% in size)
Procedure, shortened: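 Antagonism was measured as loss of carbachol-driven (EC80) IP1 accumulation in CHO cells carrying rat M1, using a homogeneous IP-One TR-FRET kit read at 620 and 665 nm.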

[7] = target: Cytochrome P450 2C9 (Homo sapiens) (UniProt P11712); experiment: qHTS Assay for Inhibitors and Substrates of Cytochrome P450 2C9 (AID 883; active = well fitted curve in the direction sought with a large enough effect; an effect the other way counts as inactive or inconclusive; note: % is set by controls: 0 for no effect and ±100 for the full control effect; nearly all actives have a fitted effect of over 60% in size)
Procedure, shortened: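 10nM CYP2C9 + 100uM Luciferin-H (=KM), 25mM KPO4; cpd 10 min 37C; NADPH regen, 60 min 37C; stop/detect with P450 Glo-Buffer 20 min; luminescence. Norm. to 57uM sulphaphenazole as full inhibition.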

[8] = target: Cytochrome P450 3A4 (Homo sapiens) (UniProt P08684); experiment: qHTS Assay for Activators of Cytochrome P450 3A4 (AID 885; active = well fitted curve in the direction sought with a large enough effect; an effect the other way counts as inactive or inconclusive; note: nearly all actives have a fitted effect of over 65% in size)
Procedure, shortened: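 Luminescent readout of luciferin formed from 25 uM Luciferin-PPXE (KM level) by 20 nM CYP3A4 in 200 mM KPO4, with 60 min NADPH-driven reaction at room temperature after 10 min compound exposure. Ketoconazole (57 uM) defined 100% inhibition.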

[9] = Stat Signaling Pathway (AID 446); conditions: ME-180 (cervical carcinoma) SIE beta-lactamase reporter, IL-6 stimulated, 5 h; at 17.2 µM (top of the series) unless noted
Procedure, shortened: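 FRET read-out (405 nm excitation, 460/530 nm emission) of a beta-lactamase reporter under a STAT-inducible element in ME-180 cervical carcinoma cells. Cells with compound receive 40 pM IL-6 for 5 h. Values are normalised to AC90 stimulation and AC90 JAK-inhibitor controls.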

Chain of Glucocorticoid receptor (Homo sapiens) (P04150 whole entry, looked up): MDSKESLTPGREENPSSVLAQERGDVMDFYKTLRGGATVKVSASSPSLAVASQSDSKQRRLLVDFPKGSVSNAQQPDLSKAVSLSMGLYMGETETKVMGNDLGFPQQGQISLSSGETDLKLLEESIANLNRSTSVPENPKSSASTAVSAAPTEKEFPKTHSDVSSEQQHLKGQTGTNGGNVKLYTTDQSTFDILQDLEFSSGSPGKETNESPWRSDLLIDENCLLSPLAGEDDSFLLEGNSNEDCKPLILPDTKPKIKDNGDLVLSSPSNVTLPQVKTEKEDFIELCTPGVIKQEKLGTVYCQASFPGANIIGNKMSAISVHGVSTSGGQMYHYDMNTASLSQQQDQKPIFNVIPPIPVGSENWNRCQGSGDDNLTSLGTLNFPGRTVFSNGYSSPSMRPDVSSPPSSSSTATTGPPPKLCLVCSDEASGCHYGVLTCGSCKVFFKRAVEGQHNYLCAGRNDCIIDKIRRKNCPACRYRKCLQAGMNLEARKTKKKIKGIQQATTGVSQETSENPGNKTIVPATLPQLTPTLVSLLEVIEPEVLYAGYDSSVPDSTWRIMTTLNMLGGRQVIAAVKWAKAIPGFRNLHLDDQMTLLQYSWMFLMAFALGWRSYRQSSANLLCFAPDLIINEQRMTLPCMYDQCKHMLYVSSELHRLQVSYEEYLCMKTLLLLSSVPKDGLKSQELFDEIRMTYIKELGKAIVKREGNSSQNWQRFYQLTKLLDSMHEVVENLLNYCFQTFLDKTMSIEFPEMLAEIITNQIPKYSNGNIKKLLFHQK
Chain of Cytochrome P450 2C9 (Homo sapiens) (P11712 whole entry, looked up): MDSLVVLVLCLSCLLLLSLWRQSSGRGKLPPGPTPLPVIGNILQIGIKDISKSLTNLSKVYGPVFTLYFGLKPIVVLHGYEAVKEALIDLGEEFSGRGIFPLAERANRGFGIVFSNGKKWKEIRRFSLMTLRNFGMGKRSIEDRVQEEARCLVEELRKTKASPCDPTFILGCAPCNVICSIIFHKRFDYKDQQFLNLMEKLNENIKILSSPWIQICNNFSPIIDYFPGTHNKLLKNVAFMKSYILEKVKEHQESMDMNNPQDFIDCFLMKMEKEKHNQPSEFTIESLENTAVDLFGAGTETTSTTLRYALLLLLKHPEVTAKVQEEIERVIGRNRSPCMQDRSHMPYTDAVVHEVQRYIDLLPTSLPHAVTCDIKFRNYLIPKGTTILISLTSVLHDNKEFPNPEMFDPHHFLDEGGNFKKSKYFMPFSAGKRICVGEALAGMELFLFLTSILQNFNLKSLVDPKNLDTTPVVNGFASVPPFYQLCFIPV
Chain of Cytochrome P450 3A4 (Homo sapiens) (P08684 whole entry, looked up): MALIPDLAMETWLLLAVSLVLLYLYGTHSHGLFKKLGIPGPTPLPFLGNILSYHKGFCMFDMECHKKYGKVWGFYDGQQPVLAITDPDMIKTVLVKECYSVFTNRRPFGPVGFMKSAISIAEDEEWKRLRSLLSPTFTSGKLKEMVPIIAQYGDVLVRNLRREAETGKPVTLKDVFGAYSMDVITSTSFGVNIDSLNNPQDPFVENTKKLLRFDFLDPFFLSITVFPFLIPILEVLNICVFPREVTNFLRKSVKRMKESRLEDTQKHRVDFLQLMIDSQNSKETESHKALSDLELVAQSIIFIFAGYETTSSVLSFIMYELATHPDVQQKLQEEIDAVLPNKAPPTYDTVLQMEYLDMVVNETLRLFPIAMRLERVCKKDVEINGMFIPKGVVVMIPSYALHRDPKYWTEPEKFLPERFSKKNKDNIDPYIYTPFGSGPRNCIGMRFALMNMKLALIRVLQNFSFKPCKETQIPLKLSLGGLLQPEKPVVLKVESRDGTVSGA
Chain of Muscarinic acetylcholine receptor M1 (Rattus norvegicus) (P08482 whole entry, looked up): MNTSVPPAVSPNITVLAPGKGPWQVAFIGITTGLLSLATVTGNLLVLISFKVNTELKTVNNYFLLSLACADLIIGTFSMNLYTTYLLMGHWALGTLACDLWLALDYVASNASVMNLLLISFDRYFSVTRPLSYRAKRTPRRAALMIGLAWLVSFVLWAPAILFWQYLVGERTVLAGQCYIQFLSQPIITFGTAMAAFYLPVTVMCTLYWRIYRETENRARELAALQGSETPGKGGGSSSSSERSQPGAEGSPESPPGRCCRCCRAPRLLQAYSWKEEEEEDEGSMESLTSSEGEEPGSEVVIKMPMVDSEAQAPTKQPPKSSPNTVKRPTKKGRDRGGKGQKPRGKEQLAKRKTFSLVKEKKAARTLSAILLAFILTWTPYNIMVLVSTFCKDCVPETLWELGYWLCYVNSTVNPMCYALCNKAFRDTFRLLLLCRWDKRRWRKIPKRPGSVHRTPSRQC

**Q.** With `Oc1ccc(Br)cc1CNn1cnnc1` as the molecule, how does the activity change, negative = inhibition [1] read?
**A.** 2.16%

**Q.** What about the activity change, negative = inhibition [2] of the same molecule?
**A.** 9.44%

**Q.** And the Potency [3]?
**A.** > 20.6 µM

**Q.** Which activity change, negative = inhibition [1] does the source give for `Cc1ccc(CNC(=O)c2cc3c(=O)n4ccccc4nc3n(CC3CCCO3)c2=N)cc1` (stereo not drawn) here?
**A.** 20.6%

**Q.** And the activity change, negative = inhibition [2]?
**A.** 21.8%

**Q.** What about the Potency [3] of the same molecule?
**A.** > 20.6 µM

**Q.** What does the source list for `CC(C)(C)n1nnc(CCc2nnn(C(C)(C)C)n2)n1`?
**A.** activity change, negative = inhibition [1]: 1.01%; activity change, negative = inhibition [2]: -17.9%; Potency [3]: > 20.6 µM

**Q.** For `CC(C)(C)OC(=O)N1CC=C2C(C#N)=C(N)C(C#N)(C#N)[C@H](c3cccnc3)[C@H]2C1`, which activity change, negative = inhibition [1] is on record?
**A.** 3.85%

**Q.** What about the activity change, negative = inhibition [2] of the same molecule?
**A.** 4.36%

**Q.** And the Potency [3]?
**A.** > 20.6 µM

**Q.** What does the source list for `CCOC(=O)CCc1c(C)c(C#N)c2[nH]c3ccccc3n2c1=O`?
**A.** activity change, negative = inhibition [1]: -16.5%; activity change, negative = inhibition [2]: -0.365%; Potency [3]: > 20.6 µM

**Q.** Which activity change, negative = inhibition [1] does the source give for `CC1(C(=O)CSc2ncn[nH]2)CCC(=O)O1` (stereo not drawn) here?
**A.** -3.81%

**Q.** And the activity change, negative = inhibition [2]?
**A.** 2.7%

**Q.** And the Potency [3]?
**A.** > 20.6 µM

**Q.** Which results are given for `Cc1nn(-c2cccc(Cl)c2)c2c1C(c1ccncc1)C(C#N)=C(N)O2` (stereo not drawn)?
**A.** activity change, negative = inhibition [1]: 17.6%; activity change, negative = inhibition [2]: -16.8%; Potency [3]: > 20.6 µM

**Q.** What does the source list for `COc1cc(-c2nn3c(COc4ccccc4)nnc3s2)cc(OC)c1OC`?
**A.** activity change, negative = inhibition [1]: 0.0695%; activity change, negative = inhibition [2]: 11.1%; Potency [3]: > 20.6 µM

**Q.** What does the source list for `Cc1ccc(-c2nn3c(-c4cccc(Cl)c4)nnc3s2)cc1`?
**A.** activity change, negative = inhibition [1]: 24.6%; activity change, negative = inhibition [2]: -1.56%; Potency [3]: > 20.6 µM

**Q.** What does the source list for `COC(=O)C1C(=O)CC(C)(O)C(C(=O)OC)C1c1ccccc1F` (stereo not drawn)?
**A.** activity change, negative = inhibition [1]: 0.159%; activity change, negative = inhibition [2]: -0.943%; Potency [3]: > 20.6 µM

**Q.** Which results are given for `CCCCOc1cccc(-c2nnc(N)s2)c1`?
**A.** activity change, negative = inhibition [1]: -19.6%; activity change, negative = inhibition [2]: 7.5%; Potency [3]: > 20.6 µM

**Q.** For `Cc1cccc(OCc2nc(C)cc(=O)[nH]2)c1`, which activity change, negative = inhibition [1] is on record?
**A.** 9.24%

**Q.** What about the activity change, negative = inhibition [2] of the same molecule?
**A.** -0.73%

**Q.** What about the Potency [3] of the same molecule?
**A.** > 20.6 µM

**Q.** For `O=C(CC(c1ccccc1)c1ccco1)N1CCOCC1` (stereo not drawn), which activity change, negative = inhibition [1] is on record?
**A.** -9.46%

**Q.** What about the activity change, negative = inhibition [2] of the same molecule?
**A.** 1%

**Q.** And the Potency [3]?
**A.** > 20.6 µM

**Q.** Which activity change, negative = inhibition [1] does the source give for `Cn1c(=O)cc(NCc2ccccc2)[nH]c1=O` here?
**A.** 15%

**Q.** And the activity change, negative = inhibition [2]?
**A.** -6.77%

**Q.** And the Potency [3]?
**A.** > 20.6 µM

**Q.** With `N#Cc1c(N)nc(SCC(=O)NCc2ccc3c(c2)OCO3)c(C#N)c1-c1cccs1` as the molecule, how does the activity change, negative = inhibition [1] read?
**A.** -27.2%

**Q.** And the activity change, negative = inhibition [2]?
**A.** -13.6%

**Q.** What about the Potency [3] of the same molecule?
**A.** > 20.6 µM

**Q.** Which activity change, negative = inhibition [1] does the source give for `CSc1nc2sc3c(c2c(=O)n1C1CCCCC1)CCN(C)C3` here?
**A.** -0.967%

**Q.** What about the activity change, negative = inhibition [2] of the same molecule?
**A.** -81.1% (active)

**Q.** What about the Potency [3] of the same molecule?
**A.** > 20.6 µM

**Q.** Which results are given for `COC(=O)/C(=C1/Oc2cc(C)oc(=O)c2S1)C(F)(F)F`?
**A.** activity change, negative = inhibition [1]: 7.82%; activity change, negative = inhibition [2]: -131% (active); Potency [3]: > 20.6 µM

**Q.** For `Nc1nonc1-c1noc(-c2ccccc2)n1`, which activity change, negative = inhibition [1] is on record?
**A.** 7.84%

**Q.** What about the activity change, negative = inhibition [2] of the same molecule?
**A.** -13.1%

**Q.** And the Potency [3]?
**A.** > 20.6 µM

**Q.** Which activity change, negative = inhibition [1] does the source give for `CC1(C)C2CCC1(C)C(OC(=O)CC(=O)O)C2` (stereo not drawn) here?
**A.** 4.82%

**Q.** What about the activity change, negative = inhibition [2] of the same molecule?
**A.** 8.38%

**Q.** And the Potency [3]?
**A.** > 20.6 µM

**Q.** What does the source list for `CN(CCCCCC(=O)/C=N/O)Cc1ccccc1`?
**A.** activity change, negative = inhibition [1]: 26.2%; activity change, negative = inhibition [2]: -28%; Potency [3]: > 20.6 µM

**Q.** With `C=C(Br)CN1CCN(CC(=C)Br)CC1` as the molecule, how does the activity change, negative = inhibition [1] read?
**A.** 10.5%

**Q.** And the activity change, negative = inhibition [2]?
**A.** -10.3%

**Q.** What about the Potency [3] of the same molecule?
**A.** > 20.6 µM

**Q.** For `CC(=O)c1ccc(O)c(CO)c1`, which activity change, negative = inhibition [1] is on record?
**A.** 12.6%

**Q.** What about the activity change, negative = inhibition [2] of the same molecule?
**A.** -1.78%

**Q.** And the Potency [3]?
**A.** > 20.6 µM

**Q.** For `CSc1nc(N2CCCC2)c2c(c1C#N)CC(C)(C)OC2`, which activity change, negative = inhibition [1] is on record?
**A.** -20.7%

**Q.** What about the activity change, negative = inhibition [2] of the same molecule?
**A.** -19.8%

**Q.** What about the Potency [3] of the same molecule?
**A.** > 20.6 µM

**Q.** What does the source list for `O=C(NO)c1ccccc1O`?
**A.** activity change, negative = inhibition [1]: -4.21%; activity change, negative = inhibition [2]: -9.27%; Potency [3]: > 20.6 µM

**Q.** With `COc1cc2nc(-c3ccccc3)nc(N3CCCC3)c2cc1OC` as the molecule, how does the activity change, negative = inhibition [1] read?
**A.** 24.5%

**Q.** And the activity change, negative = inhibition [2]?
**A.** -11.3%

**Q.** What about the Potency [3] of the same molecule?
**A.** > 20.6 µM

**Q.** For `c1ccc2c(c1)[nH]c1c(N3CCC4(CC3)OCCO4)ncnc12`, which activity change, negative = inhibition [1] is on record?
**A.** -1.63%

**Q.** What about the activity change, negative = inhibition [2] of the same molecule?
**A.** 7.49%

**Q.** And the Potency [3]?
**A.** > 20.6 µM

**Q.** With `CCCCCCCCCC(=O)N[C@@H](CN1CCOCC1)[C@@H](O)c1ccccc1` as the molecule, how does the Potency [4] read?
**A.** inactive

**Q.** And the Potency [5]?
**A.** inactive

**Q.** And the Potency [6]?
**A.** inactive

**Q.** Which Potency [4] does the source give for `CN(C)CCCO[C@H]1[C@H]([C@H](O)CO)O[C@H]2OC(C)(C)O[C@@H]21` here?
**A.** inactive

**Q.** With `CCCCCCCCCCCCCCCCCC(=O)NC[C@@H](COP(=O)([O-])OCC[N+](C)(C)C)OCC` as the molecule, how does the Potency [7] read?
**A.** inactive

**Q.** What about the Potency [8] of the same molecule?
**A.** inactive

**Q.** And the Potency [5]?
**A.** inactive

**Q.** With `COc1ccccc1-c1nn2c(-c3ccco3)nnc2s1` as the molecule, how does the activity change, negative = inhibition [1] read?
**A.** 0.523%

**Q.** And the activity, negative = inhibition [9]?
**A.** -5.72%

**Q.** And the Potency [3]?
**A.** > 20.6 µM
